These results are taken from PubChem BioAssay AID651965 (National Center for Advancing Translational Sciences (NCATS), 2013).

The structures appear in SMILES notation. The whole screen tested about 340,000 compounds, of which about 6,400 (1.9%) were called active. Entries that show only a call come without a potency. About 4% were inconclusive and are not listed. The sample holds actives, similar compounds and a random draw of the others, so the mix is not that of the screen. The call rests on the fitted dose curve; in most records, active means well fitted falling curve with a large enough effect; inconclusive means small, poorly fitted or top-dose-only effect; inactive means no such curve, though single readings can be large or run the other way.
Potency means the concentration at half of the fitted maximal effect.

This experiment deals with ATP-dependent Clp protease proteolytic subunit (Bacillus subtilis (strain 168)) (UniProt P80244). In words: qHTS Assay for Activators of ClpP. Further: the source files actives as falling curves though it sought activators and does not explain the sign; nearly all actives have a fitted effect of over 65% in size. The following applies: purified B. subtilis ClpP, FRET peptide cleavage, 20 min; series mostly up to 57.5 µM. In outline: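 Purified B. subtilis ClpP, 10 microg/mL final in Tris/HCl pH8 with KCl, BSA, glycerol and Tween-20, cleaved an Abz/nitrotyrosine-quenched decapeptide. Fluorescence (ex 320, em 430) was read at 0 and 20 min at room temperature. Delta was normalized to 5.8 microM ADEP and DMSO/no-enzyme controls.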
ATP-dependent Clp protease proteolytic subunit (Bacillus subtilis (strain 168)), sequence (P80244 whole entry, looked up): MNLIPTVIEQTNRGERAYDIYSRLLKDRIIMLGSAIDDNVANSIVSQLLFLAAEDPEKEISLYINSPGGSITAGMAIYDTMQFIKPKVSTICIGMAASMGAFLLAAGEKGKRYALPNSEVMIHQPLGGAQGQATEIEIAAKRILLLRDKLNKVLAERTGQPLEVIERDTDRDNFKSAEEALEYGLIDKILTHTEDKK
For the molecule `CCOC(=O)c1cc(C)nc(S(C)(=O)=O)c1C#N`, the Potency entry is “inactive”.
For the molecule `COCCn1c(=NC(=O)c2ccccc2[N+](=O)[O-])sc2cc(S(C)(=O)=O)ccc21`, the Potency entry is “inactive”.
For `CCOC(=O)c1[nH]c2ccc(OC)cc2c1NC(=O)N1CCOCC1`, the Potency is 25.1 µM (active).
On to `Cc1ccc(C(=O)/C=C/c2c(C)nn(-c3ccccc3)c2Cl)cc1`, for which the Potency is 6.31 µM (active).
To `CNc1cncc(-c2ccc(NS(C)(=O)=O)cc2)n1` belongs “inactive”.
Regarding `CCC(C)n1[nH]c(=O)c2c(C)cc(C)nc21` (centres undefined), the Potency entry was “inactive”.
Next, `OC(c1ccccc1)(c1ccccc1)C1CCN(CCCOc2ccccc2)CC1`: “inactive”; `O=S(=O)(c1ccc(F)cc1)n1ccc(-c2cnc(-c3ccccc3)s2)n1`: 20 µM (active); `CCC1(CC)Cc2ccccc2-c2nc(CCl)[nH]c(=O)c21`: “inactive”.
On to `CCC(C)CN1C(=O)CN(S(C)(=O)=O)CC1(C)C(=O)Nc1ccc2c(c1)OCCO2` (centres undefined), for which the Potency result is “inactive”.
Next, `Cc1ccc(CC2(C)C(=O)Nc3ccc(OC(F)(F)F)cc32)cc1` (centres undefined): “inactive”; `CCOc1ccc(C(=O)NC2CCN(S(=O)(=O)CC)CC2)cc1`: “inactive”.
Next, `COc1ccc(CCNC(=O)COC(=O)c2cnc(Cl)c(Cl)c2)cc1`: “inactive”.
Consider `O=C1NC[C@H](Cc2ccc(O)cc2)N(C[C@@H]2CCCN2C[C@H](Cc2ccccc2)N2C[C@H](Cc3ccccc3)N(CC3CCCCC3)C(=O)C2=O)C1=O`, for which the Potency result was “inactive”.
Next, `COc1cccc(C(=O)Nc2ccc3oc(-c4ccc5ccccc5c4)nc3c2)c1`: “inactive”; `CC(C)(C)OC(=O)N(Cc1ccccc1)Cc1ccc(OCc2cccc(NC(=O)c3ccccc3)c2)cc1`: “inactive”; `CC(=O)Oc1ccc(NC(=O)CCC2CCCCC2)c(C(=O)O)c1`: 22.4 µM (active).
With `CCOC(=O)c1cnc(COc2ccccc2Cl)[nH]c1=O`, the Potency result was “inactive”.
To `CC(C)NC(=O)C1(C)CCCCN1Cc1cccc(C(F)(F)F)c1` (centres undefined) belongs “inactive”.
For `CCc1nc2ccc(C(=O)Nc3cc(-c4ccccc4)ccc3OC)cn2c1N(CC)CC(=O)N(C)C`, the Potency entry is “inactive”.
To `O=C(Nc1cccc(C(=O)O)c1)/C(=C\c1ccccc1)NC(=O)c1ccc(Br)o1` belongs “inactive”; to `CC(=O)c1ccc(-c2cnc3c(NC=O)cc(-c4cccc(NS(C)(=O)=O)c4)cn23)cc1`, “inactive”; to `COc1ccc2c(CN3CCN(S(=O)(=O)c4cccs4)CC3)cc(=O)oc2c1`, “inactive”.
To `COc1ccccc1/C=C/C1=NC(=C\N(C)C)/C(=O)O1` belongs 25.1 µM (active); to `COc1ccc(C(C)(O)c2nc(-c3cc(F)cc(F)c3)cs2)cc1` (centres undefined), “inactive”.
Next, `CCCNC(=S)N1CCC(NC(=O)C23CC4CC(CC(C4)C2)C3)CC1`: “inactive”; `CC(C)(C(=O)N1CCC1(C)C(=O)NS(=O)(=O)c1ccc(Br)cc1)c1ccccc1` (centres undefined): “inactive”; `CCOC(=O)c1cc(-c2sc(NC(=O)c3ccccc3)nc2C)n(CCO)n1`: “inactive”.
`O=C(CN1CCCC1)Nc1sc2c(c1C(=O)Nc1ccccc1)CCCC2`: the Potency was 28.2 µM (active).
